Rows were chosen to be rich in hits. Some 11% of all compounds tested hit in one or more screens of this group.
Pf growth 48h: Primary qHTS for delayed death inhibitors of the malarial parasite plastid, 48 hour incubation. Potency, µM (doses to about 28.7 µM), for the others: top-dose activity change, negative = inhibition, actives largely listed as inhibitors. actives 5.9% (n = 310,000). P. falciparum luciferase growth in erythrocytes, 48 h
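Firefly luciferase activity from engineered P. falciparum reports growth; inhibitors lower the luminescent signal. Cultures contained 2% hematocrit erythrocytes at 0.1% final parasitemia.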
Pf growth 96h: Primary qHTS for delayed death inhibitors of the malarial parasite plastid, 96 hour incubation; P. falciparum luciferase reporter growth, 96 h; Potency, µM (top dose mostly 28.7 µM), without a hit: top-dose activity change, negative = inhibition, hits mostly inhibitors; actives 6.9% (n = 320,000)
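Two-generation exposure (96 h) targets delayed-death phenotype. Reporter parasites carrying integrated firefly luciferase, in red cells at 2% hematocrit and 0.05% parasitemia final, kept at 37 C, 5% CO2; luminescence loss indicates inhibition.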
AmpC inh no detg: qHTS Inhibitors of AmpC Beta-Lactamase (assay without detergent); AmpC nitrocefin hydrolysis, absorbance 480 nm, 0.0001% Triton; P00811; Potency, µM (titrated, usually from 57.1 µM), inactives show at the highest dose activity change, negative = inhibition, usual class: inhibitors; actives 0.52% (n = 330,000);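 note: plate controls were no compound for no effect and no enzyme for full effect; nearly all actives have a fitted effect of over 20% in size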
Target sequence (P00811 whole entry, looked up): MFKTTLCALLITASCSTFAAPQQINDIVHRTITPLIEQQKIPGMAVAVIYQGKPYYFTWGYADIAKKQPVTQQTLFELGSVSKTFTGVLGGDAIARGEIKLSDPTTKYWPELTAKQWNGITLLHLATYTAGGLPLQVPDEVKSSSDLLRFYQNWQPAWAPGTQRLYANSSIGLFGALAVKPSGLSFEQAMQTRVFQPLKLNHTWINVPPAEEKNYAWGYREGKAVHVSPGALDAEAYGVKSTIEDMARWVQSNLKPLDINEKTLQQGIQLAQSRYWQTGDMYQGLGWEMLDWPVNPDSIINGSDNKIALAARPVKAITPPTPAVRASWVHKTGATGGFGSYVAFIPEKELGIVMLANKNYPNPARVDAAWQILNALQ
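20 mM phosphate pH 7.0 + 0.01% (detergent screen) or 0.0001% Triton X-100; 5.3 nM AmpC reagent; cpd preinc 15 min RT; nitrocefin (800 uM stock) to start; A480 q20 s × 4 min; Activity was normalised to no-enzyme and no-compound control wells.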
AMA1 RON2 block: qHTS for Inhibitors of AMA1-RON; Towards Development of Antimalarial Drug Lead: Primary Screen; Plasmodium falciparum AMA1 (3D7) - RON2 peptide interaction; AlphaScreen AMA1-biotinylated RON2 peptide binding; Potency, µM (doses to about 58.2 µM), inactives show top-dose activity change, negative = inhibition, most hits filed as inhibitors; actives 0.2% (n = 360,000);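 note: 0% = vehicle wells and -100% = peptide control; nearly all actives have a fitted effect of over 45% in size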
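AMA1 (3D7) with his tag at 25 nM final met compounds first, then biotinylated RON2 peptide at 25 nM; detection used donor plus acceptor beads, 10 µg/mL apiece, read by AlphaScreen after 30 min at room temperature.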
HCV inhibitor: qHTS Assay for Inhibitors of Hepatitis C Virus (HCV). AID 651820, 2012. actives 3.4% (n = 340,000). Huh7.5.1 HCVcc-Cre infection, luciferase reporter, 44 h. Potency, µM (top dose mostly 41.8 µM), for inactives: at the top dose activity change, negative = inhibition, most hits filed as inhibitors
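Compounds are dispensed onto cells plated 4 h earlier at 1,000 per well, with HCVcc-Cre virus (about 0.5 moi) added next. Following 44 h of culture, luminescent signal is measured for 15 sec after 15 min with substrate at room temperature.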
AmpC detergent: qHTS Inhibitors of AmpC Beta-Lactamase (assay with detergent) | P00811 | AmpC hydrolysis of nitrocefin, absorbance 480 nm, 0.01% Triton | Potency, µM (highest dose often 114 µM), without a hit: at the top dose activity change, negative = inhibition, hits mostly inhibitors | actives 0.041% (n = 370,000) | AID 485294, 2010;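 note: 0% = no-compound wells and -100% = no-enzyme wells; nearly all actives have a fitted effect of over 25% in size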
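AmpC (5.3 nM in the dispensed reagent) in 20 mM phosphate pH 7.0 with 0.01% (detergent screen) or 0.0001% Triton X-100 was preincubated with compounds for 15 min at room temperature. Nitrocefin was then added from an 800 uM solution, and hydrolysis was followed at 480 nm.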
Numbers without * were called inactive; ? = inconclusive; . = no result given; ! = not confirmed by another sample; [ ] = remark or other dose. Calls come from the whole dose curve; as a rule, active = well fitted curve in the direction sought with a large enough effect; inconclusive = small, poorly fitted or top-dose-only effect, or another doubt; inactive = no such curve, though single readings can be large; an effect the other way counts as inactive or inconclusive. Unless noted, % is set by controls: 0 for no effect and ±100 for the full control effect; potency is the fitted concentration of half-maximal effect.

SMILES | Pf growth 48h | Pf growth 96h | AmpC inh no detg | AMA1 RON2 block | HCV inhibitor | AmpC detergent
NC(=O)C1CCN(c2oc(-c3ccc(F)cc3)nc2S(=O)(=O)c2ccccc2)CC1 | 10µM* | ? | 63% | -8% | 0% | -8%
Cc1coc2c1c(C)cc1oc(=O)c(CC(=O)NCc3ccc(Cl)cc3)c(C)c12 | . | . | . | . | . | -5%
CCOc1cc(C(=S)N2CCCCC2)ccc1OCC(=O)NCc1ccccc1 | . | 3.7µM* | 41% | -14% | ? | 1%
CCc1ccc(CSc2nc(-c3ccccc3OC)nc3c2Cc2c(CO)cnc(C)c2O3)cc1 | . | . | . | . | . | 23%
O=C(c1cccs1)N1CCCC(c2nc3c(nnn3Cc3c(Cl)cccc3Cl)c(=O)[nH]2)C1 (centres undefined) | 13µM* | ? | -25% | 7% | -13% | -1%
CCN(Cc1ccc(OC)cc1)c1ccc(-c2nc(-c3ccncc3)no2)cc1[N+](=O)[O-] | . | . | . | . | . | 1%
COc1ccccc1N1CCN(C(CNC(=O)c2ccc3c(c2)OCO3)c2cccnc2)CC1 (centres undefined) | ? | 150% | 32% | -4% | 11µM* | ?
O=C(Nc1cccc(-c2cn3c(n2)SCC3)c1)c1ccc(Br)o1 | 17% | 0.74µM* | -37% | -6% | -10% | -4%
Cc1ccccc1CSc1nc2c(sc3ccccc32)c(=O)n1CCCC(=O)NCCCOC(C)C | . | . | . | . | . | -4%
COc1ccc(-c2c3c(nc4sc(C(=O)Nc5cc(C)on5)c(N)c24)CCC3)cc1 | 4.1µM* | 14% | -31% | 54% | ? | -1%
CCSc1nc2c(c(=O)[nH]c(=O)n2C)n1Cc1ccc(Cl)cc1 | ? | 48% | -6% | 3% | -9% | ?
CCOCCCn1c(=N)c(C(=O)NCc2ccccc2)cc2c(=O)n3ccccc3nc21 | . | . | . | . | . | 4%
COC(=O)C(c1ccccc1)N(Cc1cccc(CN(C(C(=O)OC)c2ccccc2)S(C)(=O)=O)c1)S(C)(=O)=O (centres undefined) | 8.3µM* | 10µM* | 151% | -4% | ? | ?
COc1ccc(NS(=O)(=O)c2cccc(C(=O)N/N=C/c3cn(-c4ccccc4)nc3-c3ccccc3)c2)cc1 | ? | 21% | -24% | -12% | ? | 7%
CCc1cccc(C)c1N=Cc1c(O)c2ccccc2oc1=O | 13µM* | 10% | -41% | 157% | -2% | -6%
COCc1cc(C)nc2c1C(=O)NC(c1ccc(C)cc1)N2Cc1ccccc1 (centres undefined) | . | . | . | . | . | 5%
O=c1n(Cc2ccc(Cl)cc2)nc2n1-c1ccccc1OC2 | . | . | . | . | . | -2%
Cc1ccc(CNC(=O)c2ccc(N3CCCC3)c(NC(=O)Nc3ccc(C)cc3)c2)cc1 | . | . | . | . | . | 1%
COc1ccc(-c2cc(C(=O)Nc3c(C)n(C)n(-c4ccccc4)c3=O)no2)cc1 | ? | 8.3µM* | -11% | 0% | 5% | 6%
CCOc1ccc2[nH]c3c(NCCOC)ncnc3c2c1 | 5% | ? | -38% | -10% | -11% | -11%
O=C(Nc1cccc2ccccc12)c1ccc([N+](=O)[O-])cc1 | 27% | 7.4µM* | -15% | -5% | -6% | 2%
O=C(CSc1ccc(-c2ccccn2)nn1)c1ccc([N+](=O)[O-])cc1 | 10% | 3% | 3% | 13µM* | ? | 7%
COc1ccc(CCNC(=O)Cn2c(=O)n(-c3ccc(OC)c(OC)c3)c(=O)c3ccccc32)cc1OC | . | . | . | . | . | 2%
Cc1ccc(C)c(NC(=O)COc2cccc3c2CCN(Cc2ccccc2)C3=O)c1 | -16% | ? | -9% | 10% | ? | -7%
C=CCc1cccc(C=Nc2cc(Br)ccc2O)c1O | ? | 12µM* | -31% | -5% | -24% | -4%
SMILES | Pf growth 48h | Pf growth 96h | AmpC inh no detg | AMA1 RON2 block | HCV inhibitor | AmpC detergent
CCC(=O)Nc1cccc(C(=O)/C=C/c2cc(Br)ccc2OC)c1 | ? | . | 3% | 0% | 11µM* | -8%
Cc1nc(CNC(=O)CC2C(=O)NCCN2Cc2ccc(F)cc2)cs1 (centres undefined) | 21% | -26% | 28% | 9% | . | 2%
CCN1CCN(Cc2nc3cc(NC(=O)c4cccc([N+](=O)[O-])c4)ccc3n2CC)CC1 | . | . | . | . | . | -12%
Cc1ccc2cc3cc(C(=O)NCCC(C)C)oc3nc2c1 | 10µM* | ? | -17% | -1% | ? | -12%
CCCn1ccc2c(OCC(=O)Nc3ccccc3C(=O)OCC)cccc2c1=O | . | . | . | . | . | 0%
C[C@]12CCC(=O)C=C1CC[C@@H]1[C@@H]2[C@@H](O)C[C@@]2(C)[C@H]1CC[C@]2(O)C(=O)COC(=O)CCC(=O)O | 13µM*! | 12µM*! | -11% | -1% | -4%[8.37 µM] | ?
CC(C)OCCCNC(=O)CN1C(=O)c2ccccc2Sc2ncccc21 | . | . | . | . | . | 17%
Cc1ccccc1CN1C(=O)c2ccccc2S(=O)c2ccc(C(=O)NCc3ccc(Cl)cc3)cc21 (centres undefined) | . | . | . | . | . | 7%
CSCCC(N)C(=O)O (centres undefined) | -5% | -5% | . | . | . | .
Cc1ccc(CNC(=O)CSc2c(C(C)C)cnc3c2c(=O)n(C)c(=O)n3C)cc1 | . | . | . | . | . | 18%
COc1ccccc1/C=C/CN1CCC(Oc2cc(C(=O)NC3CC3)ccc2OC)CC1 | 9.3µM* | 45% | 51% | -1% | 3% | 1%
COc1ccc(/C=C(/NC(=O)c2ccco2)C(=O)N2CCCCCC2)cc1OC | 3% | 12µM* | 42% | -4% | 16% | 2%
COc1ccc(S(=O)(=O)N2CCN(CC(=O)Nc3cc(C(F)(F)F)ccc3Cl)CC2)cc1 | 4.7µM* | 17% | -26% | 14% | 0% | -3%
Cc1ccccc1NC(=O)CN1C(=O)CSc2ccc(S(=O)(=O)N3CCCC3)cc21 | -16% | 13µM* | -32% | -4% | -8% | -19%
CC(OC(=O)CC1CCCCC1)C(=O)Nc1cccc(C#N)c1 (centres undefined) | ? | 8% | -17% | -7% | ? | 0%
CCN1CCN(c2ccc(S(=O)(=O)N3CCCCC3)cc2NC(=O)COc2cc(C)ccc2Cl)CC1 | 12µM* | 1.9µM* | 164% | -28% | ? | ?

Source: PubChem
